Measurements taken from PubChem BioAssay.
Active and inactive are the calls of the source. Unless noted, no rule for the calls is given here.

Key:
[1] = tested on: Wnt5a (protein binding on small-molecule microarray); test: small molecules binding Wnt5a protein – biophysical, small-molecule microarray, 635/667 nm fluorescence, primary screen (AID 1142); conditions: 635 nm fluorescence, higher = more signal;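 also: fluorescence read at 667 nm with signal to noise per printed feature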
[2] = ATP-based viability of Huh7 replicon cells – cell-based, CellTiter-Glo luminescence, basal, 48 h, cytotoxicity control for HCV replication inhibitor project, primary screen (AID 1143); conditions: higher = more signal, called active from +8 up or from −8 down;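 also: Huh7 hepatoma cells carrying a hepatitis C replication reporter with no stimulus; test concentration not given here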
[3] = Pseudomonas biofilm growth suppression – PAO1 strain, BacTiter-Glo luminescence, LB-PBS, primary screen (AID 1144); conditions: P. aeruginosa PAO1 biofilm, 12 h, higher = more signal
[4] = basal CRE-LacZ reporter activity in PC12 – cell-based, unstimulated, primary screen (AID 1145); conditions: no forskolin, luminescence, 4.5 h, higher = more signal, called active from +8 up or from −8 down
[5] = forskolin-driven CRE-LacZ activity in PC12 – cell-based, CRE-LacZ reporter, forskolin-stimulated, primary screen (AID 1146); conditions: luminescence, 4.5 h, higher = more signal, called active from +8 up or from −8 down;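 also: PC12 cells with 6xCRE LacZ reporter stimulated by forskolin 10 µM; beta-galactosidase reporter signal reflecting CREB driven transcription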
[6] = target: Streptavidin (Streptomyces avidinii) (UniProt P22629); test: compounds binding control protein streptavidin – biophysical, small-molecule microarray, 635/667 nm fluorescence, artefact control for SMM compound annotation, primary screen (AID 1147); conditions: higher = more signal;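 also: signal reflects streptavidin binding to arrayed compounds as a control protein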
[7] = probe aInhba binding on compound microarray – biochemical, small-molecule microarray, 635/667 nm fluorescence, primary screen (AID 1148); conditions: higher = more signal;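 also: score merges 667nm spot fluorescence with signal-to-noise for antibody binding to printed compounds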
Torsin-1A (Homo sapiens) [8] = target: Torsin-1A (Homo sapiens) (UniProt O14656); test: TOR1A wild-type binding on microarray – cell lysate, small-molecule microarray, lysate, 635/667 nm, primary screen (AID 1149); conditions: COS7 hTOR1A-WT lysate, 635 nm fluorescence, higher = more signal
Torsin-1A (Homo sapiens) [9] = target: Torsin-1A (Homo sapiens) (UniProt O14656); test: torsin A mutant lysate binding on microarrays – cell lysate, small-molecule microarray, COS7 lysate, 635/667 nm fluorescence, primary screen (AID 1150); conditions: COS7 hTOR1A mutant lysate, 635 nm fluorescence, higher = more signal;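 also: score pools 667 nm emission and signal to noise measuring lysate protein binding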
[10] = tested on: Sonic hedgehog protein (Shh); test: Sonic hedgehog microarray binding compounds – biochemical, small-molecule microarray, 635/667 nm fluorescence, primary screen (AID 1151); conditions: 635 nm fluorescence, higher = more signal;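 also: Shh protein binding to compounds spotted on small-molecule microarray slides; score combines spot fluorescence intensity with signal-to-noise across triplicate slides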
[11] = optical density shifts of acrAB sulA E. coli – strain DRC41, OD650, 48 h, E. coli filamentation inducer project, primary screen (AID 1152); conditions: higher = more signal, called active from +8 up or from −8 down;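 also: E. coli MC1000 strain DRC41 lacking acrAB efflux pump and sulA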
[12] = probe aLefty1 binding on compound microarray – biochemical, small-molecule microarray, 635/667 nm fluorescence, primary screen (AID 1153); conditions: higher = more signal;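 also: score merges spot fluorescence with signal-to-noise ratio from the scanned slide images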
[13] = plasmodial surface anion channel blockers, osmotic lysis – cell-based, P. falciparum Indochina, OD700, 1 h, primary screen (AID 1154); conditions: P. falciparum Indochina infected RBC osmotic lysis, higher = more signal, called active from +8 up or from −8 down
[14] = plasmodial surface anion channel blockers, osmotic lysis – cell-based, P. falciparum Indochina, OD700, 2 h, primary screen (AID 1155);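 also: lysis reports solute entry through the parasite surface anion channel PSAC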; conditions: P. falciparum Indochina infected erythrocytes, higher = more signal, called active from +8 up or from −8 down
[15] = changes in parasitized red cell lysis, either direction – P. falciparum Indochina, OD700, 3 h, PSAC antagonist project, primary screen (AID 1156); conditions: P. falciparum-infected erythrocytes, osmotic lysis, higher = more signal, called active from +8 up or from −8 down
[16] = plasmodial surface anion channel blockers, osmotic lysis – cell-based, P. falciparum Indochina, OD700, 18 h, primary screen (AID 1157); conditions: P. falciparum Indochina infected erythrocytes, osmotic lysis OD700, 18 h; higher = more signal, called active from +8 up or from −8 down
[17] = S6 kinase pathway phospho-S6 level changes – cell-based, A549, cytoblot, luminescence, serum-stimulated, primary screen (AID 1158); conditions: 5 h, higher = more signal;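 also: serum-stimulated A549 lung adenocarcinoma cells; signal is phosphorylated S6 detected by cytoblot immunostaining with HRP secondary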
[18] = target: NADPH oxidase 2 (Homo sapiens) (UniProt P04839); test: compounds shifting NOX2 Amplex Red fluorescence – cell-based, HEK293-NOX2, PMA-stimulated, NOX inhibitor project, primary screen (AID 1159); conditions: 45 min, higher = more signal, called active from +8 up or from −8 down; also: test concentration not given here
[19] = target: NADPH oxidase 4 (Homo sapiens) (UniProt Q9NPH5); test: compounds shifting NOX4 Amplex Red fluorescence – cell-based, HEK293-NOX4, tetracycline-induced, NOX inhibitor project, primary screen (AID 1160); conditions: HEK293-NOX4, Amplex Red H2O2 fluorescence, 45 min; higher = more signal, called active from +8 up or from −8 down
[20] = target: NADPH oxidase 5 (Homo sapiens) (UniProt Q96PH1); test: compounds shifting NOX5 Amplex Red fluorescence – cell-based, HEK293-NOX5, NOX inhibitor project, primary screen (AID 1161); conditions: HEK293-NOX5, ionomycin, 45 min, higher = more signal
NADPH oxidase 5 (Homo sapiens), sequence (Q96PH1 whole entry, looked up): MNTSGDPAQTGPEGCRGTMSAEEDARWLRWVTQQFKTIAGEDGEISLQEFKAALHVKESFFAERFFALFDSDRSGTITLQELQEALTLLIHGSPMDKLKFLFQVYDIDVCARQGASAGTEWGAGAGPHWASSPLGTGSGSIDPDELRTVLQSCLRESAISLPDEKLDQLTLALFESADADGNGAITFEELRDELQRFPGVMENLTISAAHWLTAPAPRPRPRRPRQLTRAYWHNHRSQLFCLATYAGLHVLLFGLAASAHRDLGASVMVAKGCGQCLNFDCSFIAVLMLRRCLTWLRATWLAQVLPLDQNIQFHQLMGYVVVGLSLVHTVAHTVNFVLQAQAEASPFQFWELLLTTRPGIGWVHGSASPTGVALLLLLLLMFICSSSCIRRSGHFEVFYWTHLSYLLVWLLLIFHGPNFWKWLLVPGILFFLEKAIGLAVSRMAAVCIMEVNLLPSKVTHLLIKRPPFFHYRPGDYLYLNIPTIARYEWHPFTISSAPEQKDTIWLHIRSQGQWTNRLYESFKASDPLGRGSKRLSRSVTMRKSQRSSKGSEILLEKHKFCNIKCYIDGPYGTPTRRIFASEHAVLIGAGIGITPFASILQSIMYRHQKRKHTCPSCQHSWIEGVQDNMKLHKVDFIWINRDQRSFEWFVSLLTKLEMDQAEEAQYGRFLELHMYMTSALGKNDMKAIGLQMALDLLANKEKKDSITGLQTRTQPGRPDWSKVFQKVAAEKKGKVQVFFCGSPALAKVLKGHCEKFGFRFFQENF

NADPH oxidase 2 (Homo sapiens), sequence (P04839 whole entry, looked up): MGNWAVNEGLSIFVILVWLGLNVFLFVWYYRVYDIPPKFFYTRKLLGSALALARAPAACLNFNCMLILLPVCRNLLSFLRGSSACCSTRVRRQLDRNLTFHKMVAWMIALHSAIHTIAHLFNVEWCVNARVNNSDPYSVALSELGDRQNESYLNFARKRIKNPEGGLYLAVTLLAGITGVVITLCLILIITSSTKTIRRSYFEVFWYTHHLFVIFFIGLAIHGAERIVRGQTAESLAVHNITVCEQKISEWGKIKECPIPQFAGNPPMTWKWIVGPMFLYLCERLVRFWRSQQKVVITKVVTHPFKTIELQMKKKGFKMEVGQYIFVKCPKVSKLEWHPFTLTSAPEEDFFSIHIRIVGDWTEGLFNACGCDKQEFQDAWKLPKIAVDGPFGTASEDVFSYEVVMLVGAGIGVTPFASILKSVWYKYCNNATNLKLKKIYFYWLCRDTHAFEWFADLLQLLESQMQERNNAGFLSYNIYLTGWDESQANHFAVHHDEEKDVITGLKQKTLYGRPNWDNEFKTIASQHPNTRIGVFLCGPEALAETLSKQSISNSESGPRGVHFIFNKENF
Torsin-1A (Homo sapiens), sequence (O14656 whole entry, looked up): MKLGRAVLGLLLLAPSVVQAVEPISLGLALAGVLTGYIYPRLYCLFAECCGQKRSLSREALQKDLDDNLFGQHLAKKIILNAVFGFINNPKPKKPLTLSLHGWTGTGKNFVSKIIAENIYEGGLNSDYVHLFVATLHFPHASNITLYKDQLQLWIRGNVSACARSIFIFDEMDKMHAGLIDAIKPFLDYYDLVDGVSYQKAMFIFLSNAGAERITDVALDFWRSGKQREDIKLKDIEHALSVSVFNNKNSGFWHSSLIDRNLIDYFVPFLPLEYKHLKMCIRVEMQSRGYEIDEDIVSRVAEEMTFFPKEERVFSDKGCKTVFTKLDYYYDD
NADPH oxidase 4 (Homo sapiens), sequence (Q9NPH5 whole entry, looked up): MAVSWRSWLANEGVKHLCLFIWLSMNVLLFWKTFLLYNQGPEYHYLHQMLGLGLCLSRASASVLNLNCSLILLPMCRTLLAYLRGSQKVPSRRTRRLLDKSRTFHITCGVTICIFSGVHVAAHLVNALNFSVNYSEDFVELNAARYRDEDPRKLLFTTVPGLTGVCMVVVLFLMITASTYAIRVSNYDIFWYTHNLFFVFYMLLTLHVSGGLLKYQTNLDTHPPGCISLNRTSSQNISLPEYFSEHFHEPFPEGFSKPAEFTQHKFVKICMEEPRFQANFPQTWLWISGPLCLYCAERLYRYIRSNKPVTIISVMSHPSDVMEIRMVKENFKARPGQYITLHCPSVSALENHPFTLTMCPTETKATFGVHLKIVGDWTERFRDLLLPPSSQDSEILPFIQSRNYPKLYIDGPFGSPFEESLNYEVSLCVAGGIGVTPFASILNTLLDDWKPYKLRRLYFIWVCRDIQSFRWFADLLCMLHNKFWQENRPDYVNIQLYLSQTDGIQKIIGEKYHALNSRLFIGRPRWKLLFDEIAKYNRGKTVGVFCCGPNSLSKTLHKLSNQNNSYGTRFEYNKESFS
Streptavidin (Streptomyces avidinii), sequence (P22629 whole entry, looked up): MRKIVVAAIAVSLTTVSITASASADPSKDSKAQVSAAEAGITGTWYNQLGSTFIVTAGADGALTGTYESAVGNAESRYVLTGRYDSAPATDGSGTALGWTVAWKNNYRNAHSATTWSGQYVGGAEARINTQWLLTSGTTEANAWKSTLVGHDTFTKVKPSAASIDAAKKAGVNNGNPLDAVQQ

Structure (SMILES) | composite z-score [1] | z-score [2] | z-score [3] | z-score [4] | z-score [5] | composite z-score [6] | composite z-score [7] | composite z-score (Torsin-1A (Homo sapiens) [8]) | composite z-score (Torsin-1A (Homo sapiens) [9]) | composite z-score [10] | z-score [11] | composite z-score [12] | z-score [13] | z-score [14] | z-score [15] | z-score [16] | z-score [17] | z-score [18] | z-score [19] | z-score [20]
COCCCNC(=O)[C@@]1(Cc2ccccc2N=[N+]=[N-])N=C(c2ccc(OCCCO)cc2)O[C@H]1c1ccccc1 | 1.51 | -4.36 (inactive) | -1.31 (inactive) | 0.558 (inactive) | -0.472 (inactive) | -0.459 | 0.0589 | 3.67 | 3.61 | 0.55 | -0.3 (inactive) | 0.535 | 21.5 (active) | 4.21 (inactive) | 1.28 (inactive) | 1.4 (inactive) | 0.796 | -2.06 (inactive) | -0.374 (inactive) | -1.63
C=CCOC(=O)[C@H]1[C@@H]2C(=O)O[C@@H](c3ccccc3)[C@@H](c3ccccc3)N2[C@@H](c2ccc(OCCOC(=O)[C@@H]3C[C@@H]4C(=O)N[C@@H](CCCCN(C)C)C(=O)N4[C@@H]3c3ccc(O)cc3)cc2)[C@]12C(=O)Nc1ccccc12 | 0.261 | -0.0273 (inactive) | 0.283 (inactive) | 0.411 (inactive) | 0.739 (inactive) | -0.245 | -0.0468 | 0.756 | 0.73 | 1.96 | -1.53 (inactive) | -0.0873 | 0.0625 (inactive) | 0.249 (inactive) | 3.35 (inactive) | 0.251 (inactive) | -0.444 | 2.51 (inactive) | 0.874 (inactive) | 0.391
O=C1C=C(c2ccccc2)C(=O)c2ccc([C@H]3Oc4ccccc4S(=O)(=O)N4CCC[C@@H]34)cc21 | 0.34 | -6.42 (inactive) | 0.016 (inactive) | 9.47 (active) | 33 (active) | -0.309 | -0.258 | 0.0359 | 1.97 | 0.222 | 0.864 (inactive) | -0.08 | 2.45 (inactive) | 0.0567 (inactive) | -0.37 (inactive) | -0.236 (inactive) | 0.208 | 0.398 (inactive) | -5.41 (inactive) | -6.41
[N-]=[N+]=NCc1ccccc1C[C@@]1(C(=O)NCc2ccccc2)N=C(c2ccc(OCCCO)cc2)O[C@@H]1c1ccccc1N=[N+]=[N-] | 0.122 | -3.96 (inactive) | 0.0507 (inactive) | 1.05 (inactive) | -0.639 (inactive) | 1.2 | -0.003 | 0.0959 | 0.461 | -1.08 | -0.0632 (inactive) | -0.221 | 32.6 (active) | 33.3 (active) | 2.4 (inactive) | 3.61 (inactive) | 0.108 | 0.0504 (inactive) | -0.437 (inactive) | -1.22
C=C(/C(=C/C[C@H](OC(C)=O)c1ccccc1OCCO)c1cc(C(=O)OC)ccc1OC)C(C)C | 0.608 | -3.44 (inactive) | 0.48 (inactive) | 13.6 (active) | -0.556 (inactive) | -1.06 | 0.0906 | 0.356 | 1.53 | 1.4 | 0.483 (inactive) | -0.157 | 5.75 (inactive) | 0.195 (inactive) | 1.85 (inactive) | -1.19 (inactive) | 1.09 | 0.137 (inactive) | 0.264 (inactive) | -2.12
CC(C)(C)OC(=O)CC[C@]1(C(=O)NCc2ccccc2)N=C(c2ccc(OCCCO)cc2)O[C@H]1c1ccccc1CN=[N+]=[N-] | 1.3 | -3.05 (inactive) | -0.368 (inactive) | 0.344 (inactive) | -0.156 (inactive) | 1.2 | 0.138 | 0.245 | 0.895 | 1.36 | 0.829 (inactive) | 0.146 | 25.3 (active) | 12.3 (active) | 3.22 (inactive) | 1.65 (inactive) | 0.224 | -0.174 (inactive) | -0.533 (inactive) | -1.47
CN(C)c1ccc(C(O)C2C=CC3C(=O)N(c4ccccc4)C(=O)C3N2Nc2ccc([N+](=O)[O-])cc2)cc1 (stereo not given) | 0.0074 | -0.619 (inactive) | 0.108 (inactive) | 0.49 (inactive) | -0.464 (inactive) | 0.769 | -0.0736 | 0.603 | 0.377 | -0.13 | -1.16 (inactive) | 0.388 | 4.9 (inactive) | 1.16 (inactive) | 1.69 (inactive) | 0.73 (inactive) | -0.503 | -1.95 (inactive) | -4.56 (inactive) | -4.69
CC(C)C[C@@H]1NC(=O)[C@@H]2C[C@H](C(=O)NCCCCCN)[C@H](c3ccc(O)cc3)N2C1=O | 0.329 | -0.079 (inactive) | -0.422 (inactive) | 0.411 (inactive) | 0.437 (inactive) | 1.01 | -0.171 | 0.457 | 0.465 | 2.04 | -0.899 (inactive) | -0.463 | 0.932 (inactive) | -0.0263 (inactive) | -0.302 (inactive) | 0.0068 (inactive) | -0.928 | -0.125 (inactive) | -1.36 (inactive) | 0.553
